# Reference: PubChem BioAssay (EPA / NIEHS)
# Inconclusive results are not listed. The source made the active and inactive calls. How the source made its calls, unless noted: active means hit-call score of the fitted dose curve at least 0.9, where 1 is the maximum; inactive means score below 0.9.
# Tests used:
# [1] = read-out: Interleukin-8 (IL8), CXCL8 (gene 3576); assay: BSK_3C_IL8: BioMAP Diversity Plus: 3C Assay for Interleukin-8 (IL8) Biomarker Activity (AID 2283020); settings: primary human endothelial cells (HUVEC); actives raise or lower the signal
# In short: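 Using DMSO-treated wells as the baseline, bidirectional curve fitting was applied to ELISA-measured IL-8 from human umbilical vein endothelial cultures sampled 24 h after compound addition.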
# [2] = read-out: Monokine induced gamma interferon (MIG), CXCL9 (gene 4283); assay: BSK_3C_MIG: BioMAP Diversity Plus: 3C Assay for Monokine induced gamma interferon (MIG) Biomarker Activity (AID 2283021); settings: primary human endothelial cells (HUVEC); actives raise or lower the signal
# In short: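 ELISA-measured MIG in dosed HUVEC 3C cultures at 24 h, analysed by bidirectional fitting with DMSO defining baseline activity.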
# [3] = target: human Vitamin D Receptor (VDR), VDR (gene 7421) (UniProt P11473); assay: ATG_VDR_TRANS: Attagene TRANS-FACTORIAL HepG2 Assay for human Vitamin D Receptor (VDR) (AID 2283022; active means hit-call score of the fitted dose curve at least 0.9, where 1 is the maximum)
# Chain of human Vitamin D Receptor (VDR), VDR (gene 7421) (P11473 whole entry, looked up, the tested form may be a part): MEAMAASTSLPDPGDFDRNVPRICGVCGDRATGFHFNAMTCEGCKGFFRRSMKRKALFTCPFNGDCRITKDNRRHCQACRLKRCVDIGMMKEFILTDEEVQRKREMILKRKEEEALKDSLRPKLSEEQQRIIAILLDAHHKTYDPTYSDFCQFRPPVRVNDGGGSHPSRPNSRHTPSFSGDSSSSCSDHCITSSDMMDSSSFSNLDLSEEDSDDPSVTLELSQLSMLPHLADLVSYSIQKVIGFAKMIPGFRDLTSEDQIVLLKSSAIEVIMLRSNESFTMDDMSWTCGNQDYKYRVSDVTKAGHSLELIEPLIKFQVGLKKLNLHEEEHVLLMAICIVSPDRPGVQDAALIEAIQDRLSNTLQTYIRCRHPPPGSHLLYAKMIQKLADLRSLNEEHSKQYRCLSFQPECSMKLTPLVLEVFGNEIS
# In short: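 Fluorescence of labelled reporter cDNA fragments, resolved by capillary electrophoresis, gives mRNA induction after 24 h treatment of HepG2 cells carrying transfected Gal4-fusion reporter units. Activity is fitted in the positive direction with DMSO as baseline.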
# [4] = BSK_3C_SRB: Viability Assessment in the BioMAP Diversity Plus: 3C Assay (AID 2283023); settings: primary human endothelial cells (HUVEC);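 further: cells read 24 h after compound dosing; fitted both ways against DMSO so a hit may be signal rise or drop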
# In short: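 Cells were dosed with chemical, cultured 24 h, fixed with 10% TCA, stained with 0.1% SRB and read at 560 nm. Human umbilical vein endothelium was used; DMSO served as negative control and baseline.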
# [5] = read-out: Matrix Metallopeptidase 1 (MMP1), MMP1 (gene 4312); assay: BSK_BE3C_MMP1: BioMAP Diversity Plus: BE3C Assay for Matrix Metallopeptidase 1 (MMP1) Biomarker Activity (AID 2283024); settings: primary human bronchial epithelial cells; actives raise or lower the signal
# In short: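 In this multiplexed primary-cell system, human bronchial epithelium received chemicals for 24 h before an ELISA for MMP1. Values reflect bidirectional fits normalised to the DMSO baseline.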
# [6] = BSK_3C_Vis: BioMAP Diversity Plus: 3C Assay for Morphology Visualization (AID 2283025); settings: primary human endothelial cells (HUVEC);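 further: fitted both ways so gain or loss versus DMSO counts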;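 on AC50: light microscopy image of cell morphology used as background control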
# In short: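 Light-microscopy morphology readout, 24 h exposure, human primary umbilical vein endothelium; analysed relative to DMSO with bidirectional fitting.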
# [7] = read-out: Pselectin, SELP (gene 6403); assay: BSK_4H_Pselectin: BioMAP Diversity Plus: 4H Assay for Pselectin Biomarker Activity (AID 2283026); settings: primary human endothelial cells (HUVEC); actives raise or lower the signal
# In short: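 Bidirectional fits against DMSO gave the endpoint. Cells: primary human umbilical vein endothelium, chemical-treated for 24 h before ELISA detection of P-selectin.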
# [8] = BSK_4H_SRB: Viability Assessment in the BioMAP Diversity Plus: 4H Assay (AID 2283027); settings: primary human endothelial cells (HUVEC);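 further: cells exposed to compound for 24 h before staining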;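 on AC50: curves fitted both ways versus DMSO so AC50 may be loss or gain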
# In short: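 Cytotoxicity readout: sulforhodamine B (0.1%) staining of total protein after 10% TCA fixation, measured at 560 nm in human umbilical vein endothelium at 24 h. DMSO set the baseline; fitting was bidirectional.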
# [9] = BSK_BE3C_SRB: Viability Assessment in the BioMAP Diversity Plus: BE3C Assay (AID 2283028); settings: primary human bronchial epithelial cells;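 on AC50: fitted both ways so AC50 may mark signal gain or loss versus DMSO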
# In short: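 Overt cytotoxicity was assessed as total protein in confluent human primary bronchial epithelial cultures 24 h after chemical addition, using 0.1% sulforhodamine B staining read at 560 nm.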
# [10] = read-out: Thrombomodulin, THBD (gene 7056); assay: BSK_3C_Thrombomodulin: BioMAP Diversity Plus: 3C Assay for Thrombomodulin Biomarker Activity (AID 2283029); settings: primary human endothelial cells (HUVEC); actives raise or lower the signal
# In short: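 In a multiplexed primary-cell system, human umbilical vein endothelium received chemical and was assayed 24 h later for thrombomodulin by ELISA. Parallel cultures were SRB-stained (0.1% SRB after 10% TCA fixation, read at 560 nm) to flag cytotoxicity.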
# [11] = read-out: Urokinase-type plasminogen activator receptor (uPAR), PLAUR (gene 5329); assay: BSK_4H_uPAR: BioMAP Diversity Plus: 4H Assay for Urokinase-type plasminogen activator receptor (uPAR) Biomarker Activity (AID 2283030); settings: primary human endothelial cells (HUVEC); actives raise or lower the signal
# In short: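 Chemicals are dosed onto human vascular endothelial primary cells (umbilical vein). After 24 h, uPAR is read by ELISA. Gain or loss of signal is fitted relative to DMSO.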
# [12] = read-out: Vascular endothelial growth factor receptor 2 (Homo sapiens) (UniProt P35968); assay: BSK_4H_VEGFRII: BioMAP Diversity Plus: 4H Assay for Vascular endothelial growth factor receptor 2 (VEGFR2) Biomarker Activity (AID 2283031); settings: primary human endothelial cells (HUVEC); actives raise or lower the signal;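 on AC50: cell-surface VEGFR2 protein level quantified by ELISA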
# In short: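 VEGFRII levels on human vascular endothelial primary cells were determined by ELISA at 24 hours post-dosing, with gain- or loss-of-signal fitted against DMSO controls.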
# [13] = read-out: Human Leukocyte Antigen - DR isotype (HLADR), HLA-DRA (gene 3122); assay: BSK_BE3C_HLADR: BioMAP Diversity Plus: BE3C Assay for Human Leukocyte Antigen - DR isotype (HLADR) Biomarker Activity (AID 2283032); settings: primary human bronchial epithelial cells; actives raise or lower the signal
# In short: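 BioMAP BE3C format: human bronchial epithelium, 24 h compound treatment, ELISA detection of HLA-DR, with bidirectional analysis relative to DMSO.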
# [14] = read-out: Vascular cell adhesion molecule 1 (VCAM1), VCAM1 (gene 7412); assay: BSK_4H_VCAM1: BioMAP Diversity Plus: 4H Assay for Vascular cell adhesion molecule 1 (VCAM1) Biomarker Activity (AID 2283033); settings: primary human endothelial cells (HUVEC); actives raise or lower the signal;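 further: cell-surface VCAM-1 protein measured by ELISA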
# In short: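 In this human endothelial (HUVEC) system, biomarker ELISA was run 24 h after compound addition, and total protein in parallel wells was assessed by SRB at 560 nm; DMSO served as negative control.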
# [15] = read-out: Interferon-gamma inducible Protein 10 (IP10), CXCL10 (gene 3627); assay: BSK_BE3C_IP10: BioMAP Diversity Plus: BE3C Assay for Interferon-gamma inducible Protein 10 (IP10) Biomarker Activity (AID 2283034); settings: primary human bronchial epithelial cells; actives raise or lower the signal
# In short: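 BE3C cells (human bronchial epithelial, primary); 24 h exposure; ELISA for IP-10; DMSO-referenced bidirectional fit.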
# [16] = read-out: Monokine induced gamma interferon (MIG), CXCL9 (gene 4283); assay: BSK_BE3C_MIG: BioMAP Diversity Plus: BE3C Assay for Monokine induced gamma interferon (MIG) Biomarker Activity (AID 2283035); settings: primary human bronchial epithelial cells; actives raise or lower the signal;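 further: MIG protein measured by ELISA in BE3C cultures after 24 h of dosing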
# In short: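 hu bronchial epithelial 1° cells, 24 h cpd; MIG by ELISA; bidirectional fit, DMSO = baseline.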
# [17] = read-out: Transforming growth factor beta 1 (TGFb1), TGFB1 (gene 7040); assay: BSK_BE3C_TGFb1: BioMAP Diversity Plus: BE3C Assay for Transforming growth factor beta 1 (TGFb1) Biomarker Activity (AID 2283036;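 on outcome: TGF-b1 protein level measured by ELISA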); settings: primary human bronchial epithelial cells; actives raise or lower the signal
# In short: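 TGF-b1 measured via ELISA, 24 h after chemical dosing of human bronchial epithelial cells (BE3C). Overt cytotoxicity assessed in parallel by SRB (0.1%, TCA-fixed, 560 nm); analysis bidirectional relative to DMSO.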
# [18] = read-out: Plasminogen activator inhibitor-1 (PAI1), SERPINE1 (gene 5054); assay: BSK_BE3C_PAI1: BioMAP Diversity Plus: BE3C Assay for Plasminogen activator inhibitor-1 (PAI1) Biomarker Activity (AID 2283037); settings: primary human bronchial epithelial cells; actives raise or lower the signal
# In short: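 In this multiplexed primary-cell system, bronchial epithelial cells receive test chemical and are sampled at 24 h. PAI-1 is read by ELISA, with DMSO serving as negative control for bidirectional fitting.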
# [19] = read-out: urokinase plasminogen activator (uPA), PLAU (gene 5328); assay: BSK_BE3C_uPA: BioMAP Diversity Plus: BE3C Assay for urokinase plasminogen activator (uPA) Biomarker Activity (AID 2283038); settings: primary human bronchial epithelial cells; actives raise or lower the signal;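 on outcome: uPA protein level quantified by ELISA in cell cultures; uPA read one day after compound addition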
# In short: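 Measured by ELISA: uPA from human primary bronchial epithelial cells 24 h after chemical treatment. Values derive from bidirectional curve fitting with DMSO serving as negative control. Total protein by SRB staining in parallel wells flagged overt cytotoxicity.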
# [20] = read-out: Urokinase-type plasminogen activator receptor (uPAR), PLAUR (gene 5329); assay: BSK_BE3C_uPAR: BioMAP Diversity Plus: BE3C Assay for Urokinase-type plasminogen activator receptor (uPAR) Biomarker Activity (AID 2283039); settings: primary human bronchial epithelial cells; actives raise or lower the signal;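 further: uPAR protein level measured by ELISA on the cells; cells exposed to compound for one day before measurement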
# In short: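 Chemically treated human bronchial epithelial cells (lung primary) are assayed for uPAR by ELISA after 24 h, with data fitted in both directions using DMSO as negative control.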
smiles,measurement,setting,value
CCC(C)(C)C1CCC(O)CC1 (stereo unspecified),outcome,[1],inactive
same,outcome,[2],inactive
same,outcome,[3],inactive
same,outcome,[4],inactive
same,outcome,[5],inactive
same,outcome,[6],inactive
same,outcome,[7],inactive
same,outcome,[8],inactive
same,outcome,[9],inactive
same,outcome,[10],inactive
same,outcome,[11],inactive
same,outcome,[12],inactive
same,outcome,[13],inactive
same,outcome,[14],inactive
same,outcome,[15],inactive
same,outcome,[16],inactive
same,outcome,[17],inactive
same,outcome,[18],inactive
same,outcome,[19],inactive
same,outcome,[20],inactive
C#C[C@]1(O)CC[C@H]2[C@@H]3CCC4=CC(=O)CC[C@@H]4[C@H]3CC[C@@]21C,AC50,[1],5.01 µM (active)
same,outcome,[2],inactive
same,AC50,[4],5.17 µM (active)
same,outcome,[5],inactive
same,outcome,[6],inactive
same,outcome,[7],inactive
same,AC50,[8],17.1 µM (active)
same,outcome,[9],inactive
same,outcome,[10],inactive
same,AC50,[11],11 µM (active)
same,AC50,[12],20 µM (active)
same,outcome,[13],inactive
same,outcome,[14],inactive
same,outcome,[15],inactive
same,outcome,[16],inactive
same,outcome,[17],inactive
same,outcome,[18],inactive
same,outcome,[19],inactive
same,outcome,[20],inactive
CCCCCCCCC(=O)O,outcome,[1],inactive
same,outcome,[2],inactive
same,outcome,[4],inactive
same,outcome,[5],inactive
same,outcome,[6],inactive
same,outcome,[7],inactive
same,outcome,[8],inactive
same,outcome,[9],inactive
same,outcome,[10],inactive
same,outcome,[11],inactive
same,outcome,[12],inactive
same,outcome,[13],inactive
same,outcome,[14],inactive
same,outcome,[15],inactive
same,outcome,[16],inactive
same,outcome,[17],inactive
same,outcome,[18],inactive
same,outcome,[19],inactive
same,outcome,[20],inactive
CN1CCN(c2ccccc2/C=C2\SCCN(c3ccc(Cl)c(Cl)c3)C2=O)CC1,AC50,[1],3.55 µM (active)
same,outcome,[2],inactive
same,outcome,[3],inactive
same,AC50,[4],16.3 µM (active)
same,AC50,[5],32 µM (active)
same,AC50,[6],13.9 µM (active)
same,AC50,[7],6.28 µM (active)
same,AC50,[8],15 µM (active)
same,AC50,[9],33.3 µM (active)
same,outcome,[10],inactive
same,AC50,[11],5.49 µM (active)
same,outcome,[12],inactive
same,AC50,[13],25.7 µM (active)
same,outcome,[14],inactive
same,AC50,[15],30.4 µM (active)
same,AC50,[17],29.3 µM (active)
same,AC50,[18],33.3 µM (active)
same,AC50,[19],30.4 µM (active)
O=c1c(-c2ccc(O)cc2)coc2cc(O)ccc12,outcome,[1],inactive
same,outcome,[2],inactive
same,outcome,[4],inactive
same,outcome,[5],inactive
same,outcome,[6],inactive
same,AC50,[7],20 µM (active)
same,outcome,[8],inactive
same,outcome,[9],inactive
same,outcome,[10],inactive
same,outcome,[11],inactive
same,outcome,[12],inactive
same,outcome,[13],inactive
same,outcome,[14],inactive
same,outcome,[15],inactive
same,outcome,[16],inactive
same,outcome,[17],inactive
same,outcome,[18],inactive
same,outcome,[19],inactive
same,outcome,[20],inactive
COc1cc(CCC(=O)CC(=O)CCc2ccc(O)c(OC)c2)ccc1O,outcome,[3],inactive
